# Test results as given in PubChem BioAssay (Tox21).
# Values joined by “and” are separate entries in the source; they are usually repeats but may differ in a detail not shown here. Equal entries are not always repeated. Records with an inconclusive call do not appear. Entries that show only a call come without a potency. Some compounds were tested as several samples or in several runs, with calls that do not always agree. Active and inactive are the calls of the source. Unless noted, calls follow the shape of the dose curve; as a rule, active = well fitted curve in the direction sought with a large enough effect in the repeat runs; inconclusive = weak or mixed curves; inactive = no such curve, though single readings can be large; an effect the other way counts as inactive or inconclusive.
# Assays:
# [1] = qHTS assay to identify small molecule agonists of the hypoxia (HIF-1) signaling pathway - cell viability counter screen (AID 1224844; calls by dose curve; also: nearly all actives have a fitted effect of over 50% in size; also: potency is read from the fitted curve at half-maximal effect)
# Procedure, shortened: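 Same wells as the HIF-1 reporter screen; ME-180 cells carrying HRE-bla, 17 hr treatment at 37C; CellTiter-Glo luminescence read after 30 min at room temperature.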
# [2] = qHTS assay to identify small molecule agonists of H2AX (AID 1224845; active = well fitted activation curve with a large enough effect in the signal ratio in the repeat runs, not every such curve was filed as active; the % refers to the signal ratio; also: potency is read from the fitted curve at half-maximal effect)
# Procedure, shortened: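 Phospho-H2AX Ser139 measured by HTRF (ex 320 nm; em 665 and 620 nm) after 24 hr antibody incubation. Compounds, 15 concentrations, 0.76% DMSO, were applied to CHO-K1 cells for 3hr at 37C before lysis.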
# [3] = qHTS assay to identify small molecule agonists of H2AX - cell viability counter screen (AID 1224847; calls by dose curve; also: nearly all actives have a fitted effect of over 30% in size; also: potency is read from the fitted curve at half-maximal effect;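 as to activity change, negative = cytotoxicity: wild-type CHO-K1 cells; top concentration of the series differs between compounds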)
# Procedure, shortened: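 Counter-screen for viability: CellTiter-Glo ATP luminescence read after 3 h compound treatment (15-point titration, 0.76% DMSO final) of CHO-K1 cells at 37C, with 30 min room-temperature reagent incubation.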
# [4] = qHTS RealTime-Glo MT Cell Viability Assay in HepG2 cells - 24 hour (AID 1224867); also: nearly all actives have a fitted effect of over 50% in size; also: potency is read from the fitted curve at half-maximal effect
# Procedure, shortened: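 Compound treatment began 5 h after plating HepG2 cells (600/well) with NanoLuc luciferase and prosubstrate. Plates stayed at 37 C for 40 h; luminescence was captured at six time points, 0 h through 40 h.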
# [5] = qHTS RealTime-Glo MT Cell Viability Assay in HEK293 cells - 32 hour (AID 1224868); also: nearly all actives have a fitted effect of over 50% in size; also: potency is read from the fitted curve at half-maximal effect; as to activity change, negative = cytotoxic: top concentration of the series differs between compounds
# Procedure, shortened: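 Quantitative high-throughput screen of the Tox21 10K library in HEK293: cells and RealTime-Glo reagents plated together, compound added at 5 h, luminescence monitored through 40 h at 37 C.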
# [6] = qHTS RealTime-Glo MT Cell Viability Assay in HepG2 cells - 40 hour (AID 1224870); also: nearly all actives have a fitted effect of over 50% in size; also: potency is read from the fitted curve at half-maximal effect
# Procedure, shortened: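 Real-time viability: cells seeded at 600 per well together with NanoLuc and cell-permeant prosubstrate, compounds added after 5 h incubation. Luminescence tracked at 0, 8, 16, 24, 32 and 40 h of exposure.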
# [7] = A CellTox Green Cytotoxicity Assay to monitor cytotoxicity in HEK293 cells - 0 hour (AID 1224869); also: nearly all actives have a fitted effect of over 50% in size; also: potency is read from the fitted curve at half-maximal effect
# Procedure, shortened: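 Homogeneous no-lysis format: HEK293 cell suspension mixed with CellTox Green reagent, seeded, incubated 5 h at 37 C/5% CO2, then dosed by pintool with compound in DMSO.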
# [8] = qHTS assay to identify small molecule antagonists of the estrogen related receptor (ERR) signaling pathway from Tox21 library (AID 1224848); also: nearly all actives have a fitted effect of over 50% in size; also: potency is read from the fitted curve at half-maximal effect
# Procedure, shortened: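 Luciferase luminescence (ONE-Glo, 30 min room temperature) was the read-out. Cells of the NTP-supplied ERR line, 2,000 per well, were given 6 h at 37 C before compound addition in DMSO and 18 h exposure at 37 C.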
# [9] = qHTS assay to identify small molecule agonists of the estrogen related receptor (ERR) signaling pathway from Tox21 library (AID 1224849; calls by dose curve; also: nearly all actives have a fitted effect of over 15% in size); conditions: ERR reporter cell line, ONE-Glo luciferase, 18 h
# Procedure, shortened: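 Reporter cells (ERR, NTP source) treated with Tox21 10K compounds 18 h, 37 C. Readout: ONE-Glo luminescence, 30 min RT.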
compound,measurement,setting,value
c1ccc2c(c1)-c1cccc3c1c-2cc1ccccc13,Potency,[1],33.9 µM (active)
same,Potency,[2],inactive
same,Potency,[3],78.2 µM (active) and 89.8 µM (active)
same,Potency,[4],inactive
same,Potency,[5],inactive
same,Potency,[6],inactive
NCCCCCC(=O)O,Potency,[1],inactive
same,Potency,[2],inactive
same,Potency,[3],inactive
same,Potency,[4],inactive
same,Potency,[5],inactive
same,Potency,[7],inactive
same,Potency,[6],inactive
Cc1c(O)cccc1C(=O)N[C@@H](CSc1ccccc1)[C@H](O)CN1C[C@H]2CCCC[C@H]2C[C@H]1C(=O)NC(C)(C)C,Potency,[1],12 µM (active) and inactive
same,Potency,[2],inactive
same,Potency,[3],49.2 µM (active)
same,Potency,[8],15 µM (active) and 18.8 µM (active)
same,"activity change, positive = activation",[9]; at 42.5 µM (top of the series),-54.6% (inactive)
same,"activity change, positive = activation",[9]; at 92.4 µM (top of the series),-64.1% (inactive)
same,Potency,[5],19 µM (active)
same,Potency,[7],inactive
Oc1ccc(Cl)cc1Cc1cc(Cl)ccc1O,Potency,[1],54.9 µM (active) and inactive
same,Potency,[2],inactive
same,Potency,[3],51.4 µM (active) and 31.8 µM (active)
same,Potency,[5],19.8 µM (active) and 49 µM (active)
same,Potency,[7],inactive
same,Potency,[6],49.9 µM (active)
NC(Cc1ccc(Cl)cc1)C(=O)O (stereo not drawn),"activity change, negative = cytotoxicity",[1],0.588% [at 0.29 µM] (inactive)
same,activation (H2AX phosphorylation),[2],-0.212% [at 0.582 µM] (inactive)
same,"activity, negative = inhibition",[8],-15% [at 0.349 µM] (inactive)
same,"activity change, positive = activation",[9]; at 0.349 µM (top of the series),-8.03% (inactive)
same,"activity change, negative = cytotoxicity",[4],0.0518% [at 0.29 µM] (inactive)
same,"activity change, negative = cytotoxic",[5],11.7% [at 0.29 µM] (inactive)
same,cytotoxicity,[7],-2.12% [at 0.29 µM] (inactive)
same,"activity change, negative = cytotoxic",[6],0.881% [at 0.29 µM] (inactive)
Cc1ccc(-c2cc(C(F)(F)F)nn2-c2ccc(S(N)(=O)=O)cc2)cc1,Potency,[1],48.8 µM (active) and 54.9 µM (active) and inactive
same,Potency,[2],inactive
same,Potency,[3],100 µM (active) and 113 µM (active)
same,Potency,[8],27.2 µM (active) and 61.1 µM (active)
same,"activity change, positive = activation",[9]; at 42.5 µM (top of the series),-20.4% (inactive)
same,"activity change, positive = activation",[9]; at 92.4 µM (top of the series),-66.1% (inactive) and -48.6% (inactive)
same,Potency,[4],48.8 µM (active) and 49 µM (active)
same,Potency,[5],38.7 µM (active) and 30.9 µM (active)
same,Potency,[7],inactive
same,Potency,[6],49 µM (active) and inactive
CC(C)(c1ccccc1)c1ccc(Nc2ccc(C(C)(C)c3ccccc3)cc2)cc1,Potency,[1],inactive
same,Potency,[2],inactive
same,Potency,[3],inactive
same,Potency,[8],15.3 µM (active) and inactive
same,"activity change, positive = activation",[9]; at 92.4 µM (top of the series),-43.2% (inactive) and -18.6% (inactive)
same,Potency,[4],inactive
same,Potency,[5],inactive
same,Potency,[7],inactive
same,Potency,[6],inactive
Cc1ccc(S(=O)(=O)Oc2ccc(N=Nc3ccc(-c4ccc(N=Nc5c(O)ccc6cc(S(=O)(=O)O)cc(S(=O)(=O)O)c56)c(C)c4)cc3C)cc2)cc1,Potency,[1],inactive
same,Potency,[2],inactive
same,Potency,[8],27.4 µM (active)
same,"activity change, positive = activation",[9]; at 42.5 µM (top of the series),-13.6% (inactive)
same,"activity change, positive = activation",[9]; at 92.4 µM (top of the series),-34.2% (inactive)
same,Potency,[5],inactive
CC(C)C(=O)c1c(C(C)C)nn2ccccc12,Potency,[1],inactive
same,Potency,[2],inactive
same,Potency,[3],inactive
same,Potency,[8],inactive
same,"activity change, positive = activation",[9]; at 42.5 µM (top of the series),-9.6% (inactive)
same,Potency,[4],inactive
same,Potency,[5],inactive
same,Potency,[7],inactive
same,Potency,[6],inactive
COC(=O)[C@H]1[C@H]2C[C@@H]3c4[nH]c5cc(OC)ccc5c4CCN3C[C@H]2C[C@@H](OC(=O)c2cc(OC)c(OC)c(OC)c2)[C@@H]1OC,Potency,[1],24.5 µM (active) and 31.8 µM (active) and inactive
same,Potency,[2],inactive
same,Potency,[3],inactive
same,Potency,[8],24.3 µM (active) and 19.9 µM (active) and 26.6 µM (active)
same,"activity change, positive = activation",[9]; at 42.5 µM (top of the series),-35.9% (inactive)
same,"activity change, positive = activation",[9]; at 92.4 µM (top of the series),-60.3% (inactive) and -57.9% (inactive)
same,Potency,[5],5.48 µM (active) and 6.34 µM (active) and 9.52 µM (active)
same,Potency,[7],inactive
same,Potency,[6],inactive
CCCNC(C)C(=O)Nc1ccccc1C (stereo not drawn),Potency,[1],inactive
same,Potency,[2],inactive
same,Potency,[3],inactive
same,Potency,[4],inactive
same,Potency,[5],inactive
same,Potency,[7],inactive
same,Potency,[6],inactive
CCCCC(CC)COC(=O)CC(C(=O)OCC(CC)CCCC)S(=O)(=O)O (stereo not drawn),Potency,[1],26.5 µM (active) and 21.9 µM (active)
same,Potency,[2],inactive
same,Potency,[3],86.4 µM (active) and 80 µM (active)
same,Potency,[4],inactive
same,Potency,[6],inactive
Oc1c(Cl)cc(Cl)cc1Sc1cc(Cl)cc(Cl)c1O,Potency,[1],19.5 µM (active) and 24.5 µM (active) and inactive
same,Potency,[2],inactive
same,"activity change, positive = activation",[9]; at 42.5 µM (top of the series),-52.3% (inactive)
same,"activity change, positive = activation",[9]; at 92.4 µM (top of the series),-60.8% (inactive) and -52.2% (inactive) and -57.2% (inactive)
same,Potency,[4],inactive
same,Potency,[5],19.5 µM (active) and 15.5 µM (active)
same,Potency,[6],inactive
Nc1ccc2cc3ccccc3cc2c1,Potency,[1],inactive
same,Potency,[2],inactive
same,Potency,[3],inactive
same,Potency,[4],inactive
same,Potency,[5],inactive
same,Potency,[7],inactive
same,Potency,[6],inactive
CCOc1ccc2c(c1)C(C)=CC(C)(C)N2,Potency,[1],inactive
same,Potency,[2],inactive
same,Potency,[3],inactive
same,Potency,[8],inactive
same,"activity change, positive = activation",[9]; at 92.4 µM (top of the series),1.57% (inactive) and 2.85% (inactive)
same,Potency,[4],inactive
same,Potency,[5],inactive
same,Potency,[7],inactive
same,Potency,[6],inactive
O=C1OC2(c3ccc(O)cc3Oc3cc(O)ccc32)c2ccccc21,Potency,[1],inactive
same,Potency,[2],inactive
same,Potency,[3],inactive
same,Potency,[4],inactive
same,Potency,[5],inactive
same,Potency,[7],1.74 µM (active) and 848 nM (active)
same,Potency,[6],inactive
CC(C(O)c1ccc(O)cc1)N1CCC(Cc2ccccc2)CC1 (stereo not drawn),Potency,[1],inactive
same,Potency,[2],inactive
same,Potency,[3],inactive
same,Potency,[8],inactive
same,"activity change, positive = activation",[9]; at 42.5 µM (top of the series),-0.85% (inactive)
same,Potency,[4],inactive
same,Potency,[5],inactive
same,Potency,[7],inactive
same,Potency,[6],inactive
Cc1cc(Cc2cc(C)cc(C(C)(C)C)c2O)c(O)c(C(C)(C)C)c1,Potency,[1],9.82 µM (active) and 9.77 µM (active)
same,Potency,[2],56.9 µM (active) and 45 µM (active)
same,Potency,[3],40.3 µM (active) and 31.8 µM (active)
same,Potency,[8],27.4 µM (active) and 30.6 µM (active)
same,"activity change, positive = activation",[9]; at 92.4 µM (top of the series),-73.5% (inactive) and -62.7% (inactive)
same,Potency,[4],49.2 µM (active) and 43.6 µM (active)
same,Potency,[5],9.82 µM (active) and 15.5 µM (active)
same,Potency,[7],inactive
same,Potency,[6],55.2 µM (active) and 49 µM (active)
CC1=CC(=O)c2ccccc2C1=O,Potency,[1],21.9 µM (active) and inactive
same,Potency,[2],40.1 µM (active)
same,Potency,[3],40.1 µM (active)
same,Potency,[8],43.3 µM (active)
same,"activity change, positive = activation",[9]; at 42.5 µM (top of the series),-26.5% (inactive)
same,"activity change, positive = activation",[9]; at 92.4 µM (top of the series),-78.8% (inactive)
same,Potency,[4],43.6 µM (active)
same,Potency,[5],15.5 µM (active)
same,Potency,[7],inactive
same,Potency,[6],49 µM (active)
